The values below come from PubChem BioAssay.

Experiment [1] has as its target Albumin (Bos taurus) (UniProt P02769). Briefly: bovine serum albumin binders on microarray, profiling panel, artefact control for SMM control protein annotation, biochemical, small-molecule microarray, Alexa647 label, 635/667 nm fluorescence (AID 1118).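 Note: score merges 667 nm emission intensity and signal-to-noise per printed compound spot.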 The note with it: BSA-A647 binding, fluorescence 635 nm, higher = more signal.
Experiment [2] in a line: small-molecule microarray binders of probe aXIP, primary screen, biochemical, NeuroSMM set, 635/667 nm fluorescence (AID 1119).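 Note: probe is the protein aXip251-270 applied at 1 µg/mL to compound-printed slides; binding of probe to printed compounds measured as 667 nm fluorescence plus signal to noise.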 The note with it: higher = more signal, called active from +8 up or from −8 down.
Experiment [3] can be described thus: small-molecule binders of probe aNOTCH3, primary screen, biochemical, small-molecule microarray, 635/667 nm fluorescence (AID 1120).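 Note: probe is a biotin-tagged antibody raised against NOTCH3 rather than NOTCH3 protein; score merges spot fluorescence near 667 nm with spot signal to noise.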 As to conditions: higher = more signal.
Experiment [4] is described as follows: small-molecule binders of probe aNOTCH2, primary screen, biochemical, small-molecule microarray, 635/667 nm fluorescence (AID 1121).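 Note: score merges feature fluorescence read at 667 nm with its signal to noise.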 The note with it: higher = more signal.
Experiment [5] has as its target Carbonic anhydrase 2 (Homo sapiens) (UniProt P00918). As to the kind of experiment: CAII small-molecule binders, profiling panel, biochemical, small-molecule microarray, Alexa647-labelled CAII (AID 1122). As to conditions: CAII-A647 binding fluorescence, higher = more signal.
Experiment [6] is described as follows: COS7 lysate on small-molecule microarray, probe aHis, 635 nm (AID 1123).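 Note: z-score combines 667nm fluorescence intensity with signal-to-noise per printed compound spot.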 The note with it: COS7 cell lysate, fluorescence, higher = more signal.
Experiment [7] is described as follows: compound binding in COS7 lysate, probe aLAP1, primary screen, cell lysate, small-molecule microarray (AID 1124).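 Note: lysate comes from COS7 cells expressing LAP1 and is applied at 0.3 µg/mL; score merges spot fluorescence near 667 nm with signal-to-noise over triplicate slides.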 The note with it: probe aLAP1, fluorescence, higher = more signal.
Experiment [8] relates to Sam68 (KHDRBS1). Briefly: Sam68 small-molecule binders, primary screen, biochemical, small-molecule microarray, 635 nm fluorescence (AID 1125).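 Note: score merges 667 nm channel intensity with signal to noise over triplicate slides.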 As to conditions: small-molecule microarray binding, higher = more signal.
Experiment [9] has as its system Chordin-like protein 2 (CHRDL2). As to the kind of experiment: CHRDL2 small-molecule binders, primary screen, biochemical, small-molecule microarray, 635 nm fluorescence (AID 1126).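 Note: printed compound slides probed with Chrdl2 protein at 4 µg/mL for 1 h at 4 C; score merges 667 nm emission intensity with signal to noise over three replicate slides.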 The note with it: small-molecule microarray binding, fluorescence 635 nm; higher = more signal.
Experiment [10] concerns the target Concanavalin-A (Canavalia ensiformis) (UniProt P02866). Briefly: ConA small-molecule binders, primary screen, artefact control for SMM control protein annotation, biochemical, small-molecule microarray, Alexa647 label, 635 nm (AID 1127).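 Note: z combines 667 nm emission intensity with signal-to-noise across three replicate slides.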 As to conditions: ConA-A647 binding fluorescence, higher = more signal.
The nature of experiment [11]: anti-His antibody binders, primary screen, artefact control for SMM control protein annotation, biochemical, small-molecule microarray, 635 nm fluorescence (AID 1128).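 Note: score merges feature fluorescence with signal-to-noise for each printed compound spot.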 As to conditions: anti-His Alexa647 antibody binding, higher = more signal.
The subject of experiment [12] is Human papillomavirus type 1a E7 protein (residues 1-88). As to the kind of experiment: HPV1a E7 small-molecule binders, primary screen, biochemical, small-molecule microarray, residues 1-88, 635 nm (AID 1129). The note with it: small-molecule microarray binding, fluorescence 635 nm; higher = more signal.
For experiment [13], the target named is Focal adhesion kinase 1 (Homo sapiens) (UniProt Q05397). As to the kind of experiment: small-molecule microarray binders of FAK, primary screen, biochemical, 635/667 nm fluorescence, BSA, DTT (AID 1130).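 Note: composite of spot emission at 667 nm and signal to noise over triplicate slides.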 As to conditions: PTK2 binding, 635 nm fluorescence, higher = more signal.
Experiment [14] deals with Fibrinogen (Alexa647-labelled). Briefly: fibrinogen binders on compound microarrays, profiling panel, artefact control for SMM control-protein annotation, biochemical, small-molecule microarray, 635/667 nm fluorescence (AID 1131).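 Note: z-score merges 667 nm fluorescence with per-spot signal-to-noise over triplicate slides.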 The note with it: fibrinogen-A647 binding fluorescence, higher = more signal.
Experiment [15] addresses Follistatin (Homo sapiens) (UniProt P19883). As to the kind of experiment: follistatin binders on small-molecule microarrays, primary screen, biochemical, small-molecule microarray, 635/667 nm fluorescence (AID 1132). The note with it: FST binding, 635 nm fluorescence, higher = more signal.
Experiment [16] deals with Fibroblast growth factor 2 (Homo sapiens) (UniProt P09038). Briefly: FGF2 binders on small-molecule microarrays, primary screen, biochemical, small-molecule microarray, 635/667 nm fluorescence (AID 1133). The note with it: small-molecule microarray binding, FGF2, fluorescence 635/667; higher = more signal.
The nature of experiment [17]: mitochondrial membrane potential change in A549 cells, profiling panel, cell-based, JC-1 fluorescence, basal, 24 h, 100 nL (AID 1138).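 Note: A549 lung adenocarcinoma cells under basal conditions with no added stimulus; test concentration not given here.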 The note with it: higher = more signal.
Experiment [18] deals with Lefty1. Briefly: Lefty1 binders on small-molecule microarrays, primary screen, biochemical, small-molecule microarray, 635/667 nm fluorescence (AID 1139). The note with it: small-molecule microarray binding, fluorescence 635/667; higher = more signal.
Experiment [19] deals with wheat germ agglutinin (Triticum aestivum), Alexa647-labelled. Briefly: wheat germ agglutinin binders on compound microarrays, profiling panel, artefact control for SMM control-protein annotation, biochemical, small-molecule microarray, 635/667 nm fluorescence (AID 1140).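 Note: score merges 667 nm feature emission with signal to noise over triplicate slides.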 The note with it: WGA-A647 binding, 635 nm fluorescence, higher = more signal.
Experiment [20] has as its target Luciferin 4-monooxygenase (Photinus pyralis) (UniProt P08659). As to the kind of experiment: firefly luciferase enzyme inhibitors, primary screen, biochemical, luminescence, purified enzyme, 2006 set (AID 1141).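 Note: cell-free assay with purified firefly luciferase at 100 ng per well in PBS; test concentration not given here.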 As to conditions: SteadyGlo luminescence, 30 min, higher = more signal, called active from +8 up or from −8 down.

Each structure is given as a SMILES string. The source made the active and inactive calls.

Albumin (Bos taurus), sequence (P02769 whole entry, looked up): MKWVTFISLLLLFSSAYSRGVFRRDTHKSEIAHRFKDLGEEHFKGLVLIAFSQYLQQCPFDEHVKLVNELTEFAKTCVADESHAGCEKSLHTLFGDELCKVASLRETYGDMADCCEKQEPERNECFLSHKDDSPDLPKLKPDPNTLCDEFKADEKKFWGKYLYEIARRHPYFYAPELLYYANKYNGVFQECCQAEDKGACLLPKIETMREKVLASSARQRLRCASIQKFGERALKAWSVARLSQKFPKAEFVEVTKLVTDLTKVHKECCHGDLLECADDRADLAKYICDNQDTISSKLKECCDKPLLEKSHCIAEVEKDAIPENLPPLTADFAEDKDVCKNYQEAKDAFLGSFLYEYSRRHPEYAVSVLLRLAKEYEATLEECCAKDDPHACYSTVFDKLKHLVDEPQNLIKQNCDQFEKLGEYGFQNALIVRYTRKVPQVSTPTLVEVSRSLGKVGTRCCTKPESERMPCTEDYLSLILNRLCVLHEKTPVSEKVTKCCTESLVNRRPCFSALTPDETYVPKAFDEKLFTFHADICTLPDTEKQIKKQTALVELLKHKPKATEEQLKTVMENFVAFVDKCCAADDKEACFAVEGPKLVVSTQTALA
Luciferin 4-monooxygenase (Photinus pyralis), sequence (P08659 whole entry, looked up): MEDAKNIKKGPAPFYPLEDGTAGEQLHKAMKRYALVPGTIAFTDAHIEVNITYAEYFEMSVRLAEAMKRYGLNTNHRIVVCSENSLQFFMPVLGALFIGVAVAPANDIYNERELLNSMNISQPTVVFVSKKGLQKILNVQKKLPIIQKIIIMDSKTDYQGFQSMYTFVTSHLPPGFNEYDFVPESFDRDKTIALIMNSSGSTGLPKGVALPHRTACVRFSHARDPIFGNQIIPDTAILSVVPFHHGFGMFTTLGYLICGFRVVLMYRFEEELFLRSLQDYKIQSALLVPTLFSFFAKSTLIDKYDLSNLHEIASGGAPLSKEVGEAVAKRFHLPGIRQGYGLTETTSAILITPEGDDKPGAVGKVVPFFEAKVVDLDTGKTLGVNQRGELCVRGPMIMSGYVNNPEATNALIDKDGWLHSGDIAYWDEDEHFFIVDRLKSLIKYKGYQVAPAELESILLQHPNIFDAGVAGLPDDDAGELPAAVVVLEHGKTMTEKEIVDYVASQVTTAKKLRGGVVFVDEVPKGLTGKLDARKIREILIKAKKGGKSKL
Follistatin (Homo sapiens), sequence (P19883 whole entry, looked up): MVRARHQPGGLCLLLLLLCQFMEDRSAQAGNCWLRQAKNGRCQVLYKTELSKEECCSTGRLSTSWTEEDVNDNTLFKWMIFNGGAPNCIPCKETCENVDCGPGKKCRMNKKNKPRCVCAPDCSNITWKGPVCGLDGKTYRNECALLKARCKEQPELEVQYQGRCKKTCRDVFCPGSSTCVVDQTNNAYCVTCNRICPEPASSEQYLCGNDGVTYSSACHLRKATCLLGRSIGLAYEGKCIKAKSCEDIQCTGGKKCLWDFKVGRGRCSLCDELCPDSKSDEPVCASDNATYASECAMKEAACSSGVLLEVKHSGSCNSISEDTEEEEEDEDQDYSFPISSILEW
Concanavalin-A (Canavalia ensiformis), sequence (P02866 whole entry, looked up): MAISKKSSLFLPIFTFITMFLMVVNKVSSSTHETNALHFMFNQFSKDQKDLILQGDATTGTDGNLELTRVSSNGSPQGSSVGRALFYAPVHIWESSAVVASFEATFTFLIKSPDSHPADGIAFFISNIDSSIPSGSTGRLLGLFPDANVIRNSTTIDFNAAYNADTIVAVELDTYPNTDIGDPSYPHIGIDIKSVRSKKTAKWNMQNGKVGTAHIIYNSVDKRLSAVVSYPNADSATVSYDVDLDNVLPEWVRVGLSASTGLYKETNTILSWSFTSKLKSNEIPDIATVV
Fibroblast growth factor 2 (Homo sapiens), sequence (P09038 whole entry, looked up): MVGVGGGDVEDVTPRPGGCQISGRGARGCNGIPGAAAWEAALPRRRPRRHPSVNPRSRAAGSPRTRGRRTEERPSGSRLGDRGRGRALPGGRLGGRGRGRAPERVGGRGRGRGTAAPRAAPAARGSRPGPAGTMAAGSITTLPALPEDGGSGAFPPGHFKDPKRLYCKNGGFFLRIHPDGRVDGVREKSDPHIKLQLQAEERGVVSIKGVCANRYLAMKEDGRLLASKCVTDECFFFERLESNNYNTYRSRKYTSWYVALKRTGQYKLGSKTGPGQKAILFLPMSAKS
Focal adhesion kinase 1 (Homo sapiens), sequence (Q05397 whole entry, looked up): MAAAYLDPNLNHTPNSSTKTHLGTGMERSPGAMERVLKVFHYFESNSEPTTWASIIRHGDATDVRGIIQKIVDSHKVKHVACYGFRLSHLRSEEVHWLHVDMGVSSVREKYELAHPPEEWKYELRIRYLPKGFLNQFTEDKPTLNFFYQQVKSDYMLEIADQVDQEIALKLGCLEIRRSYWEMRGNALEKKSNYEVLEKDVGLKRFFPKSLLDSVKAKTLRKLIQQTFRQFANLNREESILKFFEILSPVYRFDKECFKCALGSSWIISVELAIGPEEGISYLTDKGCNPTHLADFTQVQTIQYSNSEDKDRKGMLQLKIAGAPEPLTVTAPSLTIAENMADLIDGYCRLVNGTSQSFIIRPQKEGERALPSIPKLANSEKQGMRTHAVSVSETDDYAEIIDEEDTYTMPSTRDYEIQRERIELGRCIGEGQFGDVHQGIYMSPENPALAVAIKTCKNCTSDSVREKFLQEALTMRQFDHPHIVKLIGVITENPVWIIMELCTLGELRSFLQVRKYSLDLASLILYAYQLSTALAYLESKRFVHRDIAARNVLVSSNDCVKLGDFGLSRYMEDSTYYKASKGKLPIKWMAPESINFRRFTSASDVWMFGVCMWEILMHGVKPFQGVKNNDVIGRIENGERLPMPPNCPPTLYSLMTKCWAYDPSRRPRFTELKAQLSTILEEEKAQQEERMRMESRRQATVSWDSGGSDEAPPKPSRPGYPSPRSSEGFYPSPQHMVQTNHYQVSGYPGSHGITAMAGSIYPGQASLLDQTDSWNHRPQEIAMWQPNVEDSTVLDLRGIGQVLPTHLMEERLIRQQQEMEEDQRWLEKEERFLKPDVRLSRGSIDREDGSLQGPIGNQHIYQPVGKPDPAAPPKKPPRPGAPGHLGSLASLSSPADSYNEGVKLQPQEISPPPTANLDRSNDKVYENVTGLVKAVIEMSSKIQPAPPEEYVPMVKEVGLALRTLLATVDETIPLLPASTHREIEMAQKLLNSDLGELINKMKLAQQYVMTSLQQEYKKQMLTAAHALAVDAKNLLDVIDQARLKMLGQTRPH

With `O=C1[C@H]2[C@H]3[C@H](O)[C@H](O)CC(=NO[C@@H]4O[C@H](CO)[C@@H](O)[C@H](O)[C@H]4O)[C@@H]3CC[C@H]2C(=O)N1C1CCCCC1`, the composite z-score was -0.156 in [1]; 0.0876 in experiment [3]; -0.141 in experiment [4]; -0.121 in experiment [5]; 0.139 in experiment [6]; -0.1 in [7]. The composite z-score was 0.317 in experiment [8]; 0.629 in [9]; 0.601 in experiment [10]; -0.293 in experiment [11]; 0.486 in experiment [12]; -0.0408 in experiment [13]. Further, the composite z-score in experiment [14] was found to be 0.384; in experiment [15], 0.284; in [16] it was 0.415; in experiment [18] it was 0.578; in [19], 0.0714. Moreover, the composite Z-score in experiment [2] is 0.178 (inactive). Further, the figures for the z-score in experiment [17] and in experiment [20] were 0.76 and -0.33 (inactive), respectively.
`CC(CCN1CCCCc2nc(C)c(C)cc21)=NOC[C@@H](O)[C@H]1O[C@@H]2OC(C)(C)O[C@@H]2[C@H]1O`: the composite z-score was 0.814 in experiment [1]; -0.0363 in experiment [3]; -0.166 in experiment [4]; -0.378 in experiment [5]; -0.461 in [6]; -0.258 in experiment [7]. The composite z-score in [8] was 0.0948; in experiment [9] it was 1.16; in experiment [10] it was -0.0142; in experiment [11] it was 3.04; in experiment [12], -0.491; in experiment [13], -0.319. Further, the composite z-score was 1.01 in experiment [14]; 0.416 in experiment [15]; 0.937 in [16]; 1 in experiment [18]; -0.163 in [19]. Also, the composite Z-score in experiment [2] is -0.379 (inactive). Moreover, the z-score in [17] is -0.584; in experiment [20], 0.766 (inactive).
As for `COC(=O)[C@H](C)NC(=O)CCC1CC(OC(=O)NCc2cccc3ccccc23)CC2(CCCC(COC(=O)NCc3cccc(C(F)(F)F)c3)O2)O1` (stereo not given in full), the composite z-score is 0.845 in experiment [1]; 0.106 in [3]; -0.0846 in experiment [4]; 0.15 in [5]; 1.78 in experiment [6]; 0.0331 in experiment [7]. The composite z-score in [8] came out at 1.31; in [9], 0.293; in [10] it was 1.12; in experiment [11] it was 1.12; in experiment [12], 0.818; in experiment [13] it was 0.0625. Besides, the composite z-score in experiment [14] was 0.83; in [15], 0.928; in [16] it was 0.657; in experiment [18], 0.526; in [19], 0.48. The composite Z-score in experiment [2] was 0.15 (inactive). The figures for the z-score in [17] and in [20] were 1.43 and -0.552 (inactive), respectively.
Consider `CC(CCN1CCc2nc(-c3ccccc3)c(-c3ccccc3)cc2C1)=NOC(C)CN1CCCc2nc(C)c(C)cc21` (stereo not given), for which the composite z-score is 0.682 in experiment [1]; 0.233 in experiment [3]; -0.0278 in experiment [4]; 0.369 in [5]; 1.09 in experiment [6]; 0.506 in experiment [7]. Besides, the composite z-score in experiment [8] was 1.29; in experiment [9], 0.219; in experiment [10] it was 1.08; in experiment [11] it was -0.929; in experiment [12] it was 1.15; in experiment [13], 0.382. The composite z-score in experiment [14] stood at 0.96; in experiment [15], 0.94; in experiment [16], 0.541; in [18] it was 0.659; in experiment [19] it was 0.379. The composite Z-score in experiment [2] is 0.944 (inactive). Moreover, the z-score in [17] is 3.46; in experiment [20] it was 0.397 (inactive).
For `CCC1=NOC(CCC2CC(OC(=O)NCc3cccc4c3OCO4)CC3(CCCC(COC(=O)NCCc4ccc(Cl)cc4)O3)O2)C1` (stereo not given), the composite z-score in experiment [1] was 0.585; in experiment [3] it was -0.0647; in experiment [4], -0.0651; in experiment [5] it was 0.228; in experiment [6] it was 0.599; in [7], -0.29. For the same molecule, the composite z-score in [8] is 0.712; in experiment [9], -0.0546; in experiment [10], 0.0985; in experiment [11] it was 0.696; in experiment [12] it was 0.459; in [13] it was -0.123. Also, the composite z-score in experiment [14] was 0.663; in [15], 0.0801; in experiment [16], 1.24; in experiment [18], 0.497; in experiment [19], -0.191. Further, the composite Z-score in experiment [2] is -0.0197 (inactive). Besides, the z-score in [17] was -0.415; in experiment [20], 0.74 (inactive).
In the case of `CC(C)=CCCC(C)=CCON=C1C[C@@H](O)[C@@H](O)[C@@H]2[C@@H]3C(=O)N(C4CCCCC4)C(=O)[C@@H]3CC[C@H]12`, the composite z-score in experiment [1] was -0.207; in experiment [3], -0.0784; in [4], -0.164; in experiment [5], 0.106; in experiment [6] it was 0.0252; in [7], 0.514. For the same molecule, the composite z-score in experiment [8] was 1.07; in experiment [9], 1.07; in [10], 0.48; in experiment [11], 0.857; in experiment [12], 0.573; in experiment [13] it was 1.12. Also, the composite z-score in experiment [14] was 0.573; in experiment [15] it was 1.06; in [16], 1.25; in [18] it was 1.48; in experiment [19], -0.0924. In addition, the composite Z-score in experiment [2] was 1.59 (inactive). For the same molecule, the results for the z-score in experiment [17] and in experiment [20] were 0.292 and -0.0223 (inactive), respectively.
